Assay outcomes as filed in PubChem BioAssay.
PLK1 PBD inh: inhibitors of human PLK1 polo-box domain binding. P53350. Plk1 PBD binding of FITC phosphopeptide, fluorescence polarization. AID 720504. Potency, µM, inactives show max response, negative = inhibition, actives largely listed as inhibitors. actives 2.8% (n = 360,000); note: series mostly up to about 57 µM; % is set by controls: 0 for no effect and ±100 for the full control effect; nearly all actives have a fitted effect of over 65% in size
TDP1 block: inhibitors of human tyrosyl-DNA phosphodiesterase TDP1; Q9NUW8; AID 485290; recombinant TDP1, AlphaScreen DNA substrate cleavage; actives 0.28% (n = 350,000); Potency, µM (doses to about 130 µM), without a hit: at the highest dose activity change, negative = inhibition, usual class: inhibitors; note: % is set by controls: 0 for no effect and ±100 for the full control effect; nearly all actives have a fitted effect of over 40% in size
Target sequence (Q9NUW8 whole entry, looked up): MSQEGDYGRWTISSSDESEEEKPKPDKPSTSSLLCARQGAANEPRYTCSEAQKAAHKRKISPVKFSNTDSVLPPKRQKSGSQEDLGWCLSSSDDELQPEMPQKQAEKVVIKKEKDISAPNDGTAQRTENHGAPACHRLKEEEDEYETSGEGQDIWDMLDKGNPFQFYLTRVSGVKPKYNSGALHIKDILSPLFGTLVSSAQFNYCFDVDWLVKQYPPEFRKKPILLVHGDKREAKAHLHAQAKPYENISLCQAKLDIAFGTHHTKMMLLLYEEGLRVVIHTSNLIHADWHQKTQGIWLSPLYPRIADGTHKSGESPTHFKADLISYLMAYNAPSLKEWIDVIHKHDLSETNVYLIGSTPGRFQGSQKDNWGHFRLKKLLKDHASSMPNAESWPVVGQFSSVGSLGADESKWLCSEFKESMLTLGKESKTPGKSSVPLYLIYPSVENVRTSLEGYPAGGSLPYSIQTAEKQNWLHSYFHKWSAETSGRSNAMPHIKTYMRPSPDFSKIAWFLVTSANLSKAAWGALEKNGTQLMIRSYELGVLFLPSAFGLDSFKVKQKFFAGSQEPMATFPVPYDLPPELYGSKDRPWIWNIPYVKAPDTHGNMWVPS
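Signal: AlphaScreen proximity between streptavidin donor and anti-FITC acceptor beads on intact substrate. Reaction: Tdp1 1 nM, substrate 15 nM final, 5 min RT after 15 min compound preincubation.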
Tb PFK block: blocks T. brucei phosphofructokinase; O15648; T. brucei PFK, ADP-Glo luminescence; Potency, µM (series often up to 57.5 µM), without a hit: at the top dose activity, negative = inhibition, actives largely listed as inhibitors; actives 0.17% (n = 330,000); AID 485367;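 note: 0% = uninhibited 1x PFK enzyme wells and -100% = no-enzyme wells; nearly all actives have a fitted effect of over 60% in size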
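1.25 nM PFK with 0.5 mM F6P and 0.1 mM ATP in 0.1 M TEA pH 8.0, 5 mM MgCl2, incubated 45 min at room temperature; ADP measured by ADP-Glo luminescence; compounds titrated up to 57 uM.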
Pin1 inhibitor: inhibitors of human Pin1; actives 0.009% (n = 390,000); Q13526; Pin1 FP peptide displacement, HiFluor488, 10 min; Potency, µM (series often up to 115 µM), for inactives: at the top dose activity, negative = inhibition, actives largely listed as inhibitors; active = well fitted inhibition curve with a large enough effect in the polarisation, with a control signal flat, not every such curve was filed as active; inconclusive = small, poorly fitted or top-dose-only effect, or effect the other way, or a change in a side signal; inactive = no such curve, though single readings can be large or run the other way; the % refers to the polarisation; note: % is set by controls: 0 for no effect and ±100 for the full control effect
Target sequence (Q13526 whole entry, looked up): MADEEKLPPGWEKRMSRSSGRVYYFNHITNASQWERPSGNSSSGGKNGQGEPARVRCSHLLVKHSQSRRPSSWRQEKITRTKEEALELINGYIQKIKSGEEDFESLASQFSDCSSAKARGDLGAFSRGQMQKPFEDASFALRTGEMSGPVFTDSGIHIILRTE
VDR inhibitor: inhibitors of human vitamin D receptor. VDR-SRC2-3 peptide fluorescence polarization, 2 h. AID 504847. P11473. Potency, µM, inactives show max response, negative = inhibition, most hits filed as inhibitors. actives 0.93% (n = 400,000); note: % is set by controls: 0 for no effect and ±100 for the full control effect
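Signal is fluorescence polarization, reporting how far test compounds block the interaction of VDR with the SRC2-3 coregulator peptide after a 2 h room-temperature incubation.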
S-ASM inh: blocks human secretory acid sphingomyelinase; Potency, µM (series often up to 57.5 µM), without a hit: top-dose activity change, negative = inhibition, usual class: inhibitors; placental ASM, HMU-PC fluorogenic substrate, 60 min; P17405; actives 0.006% (n = 340,000)
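Fluorescence read-out (Ex 386 nm, Em 447 nm) after stopping the reaction at pH 10. Enzyme: ASM from human placenta; substrate HMU-PC0, 9 uM final; 60 min, 37 °C. Compound preincubation 10 min, ambient temperature.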
Starred values were filed as active, the others as inactive; ? = inconclusive; . = not tested or not shown; [ ] = dose if it differs, or a comment. This is a sample that favours compounds with a hit; in the whole collection about 3.1% have one here. Unless noted, calls come from the whole dose curve; as a rule, active = well fitted curve in the direction sought with a large enough effect; inconclusive = small, poorly fitted or top-dose-only effect, or another doubt; inactive = no such curve, though single readings can be large; an effect the other way counts as inactive or inconclusive. Potency is the fitted concentration of half-maximal effect.

SMILES	PLK1 PBD inh	TDP1 block	Tb PFK block	Pin1 inhibitor	VDR inhibitor	S-ASM inh
C#CCN(C[C@@H]1[C@@H](OC(=O)NC2CC2)[C@@H](OC(=O)NC2CC2)CN(C(=O)OC(C)C)N1C(=O)OC(C)C)S(=O)(=O)c1ccc(C)cc1	21.2µM*	.	.	.	.	.
COc1ccc(S(=O)(=O)CCC(=O)N2CCN(c3ccc([N+](=O)[O-])cc3)CC2)cc1	1.4%	3.8%	1.4%	5.3%	3.5%	-9.7%
O=C(CSc1nc2ccccc2c(=O)n1-c1ccccc1)N1CCC1	-0.8%	4.7%	-0.5%	-0.2%	2.8%	4.2%
CN1CCC/C1=C1/C(=O)N(c2ccccc2)N=C1NC(=O)Nc1cccc(Cl)c1	3.77µM*	2.6%	-5.9%	3.1%	?	-2.2%
CC(=O)Nc1ccc(NC(=O)C(C)OC(=O)c2ccc(OCc3c(C)noc3C)cc2)cc1 (stereo not drawn)	29.9µM*	-6.8%	-0.5%	-1.9%	?	-5.0%
CCCNc1cc(=S)nc(N)[nH]1	18.9µM*	4.1%	-21.1%	5.2%	-5.9%	0.6%
Nc1sc2c(c1C(=O)c1ccc(Cl)cc1)CCCC2	.	20.7%	.	.	44.7µM*	.
CC(C)c1ccc(NC2CCCN(C(=O)c3cc(C(C)C)nc(N)n3)C2)cc1 (stereo not drawn)	26.7µM*	5.9%	-3.3%	-6.5%	-11.3%	1.2%
N#C/C(=C(/O)CCl)c1nc2c(s1)CCc1ccccc1-2	7.52µM*	10.9%	-13.5%	17.7%	?	2.0%
O=C1NN(c2ccccc2)C(=O)/C1=C\c1coc2ccc(O)cc2c1=O	?	.	8.9%	?	22.4µM*	0.1%
COc1ccc(N=C2C(=S)N(c3ccc(OC)cc3)C(=NS(=O)(=O)c3ccccc3)N2c2ccccc2)cc1	2.99µM*	.	.	-3.7%	?	-2.2%
O=c1c2ccccc2sn1-c1ccc(Cl)cc1Cl	2.67µM*	.	.	.	.	.
N#CCCn1cc(C(=O)Nc2ccc(C(=O)O)cc2)c(-c2cccs2)n1	5.97µM*	2.7%	-0.3%	1.5%	?	4.7%
Cc1cccc(N2CCN(C(=O)CCS(=O)(=O)c3ccc4c(c3)oc(=O)n4C)CC2)c1C	-10.7%	0.4%	-6.4%	5.7%	-5.1%	-0.7%
CC(=O)c1ccccc1OC(=O)COc1ccc([N+](=O)[O-])cc1	21.2µM*	.	1.2%	-2.6%	?	2.6%
C=CCn1c(SCC(=O)Nc2cc(C)on2)nc2sc3c(c2c1=O)CCCC3	26.7µM*	1.0%	-4.1%	-3.8%	6.6%	-5.7%
O=C(/C=C/c1cccs1)NC1CCCC1	-16.5%	6.1%	0.2%	4.7%	1.4%	1.1%
CC(C)C(c1nnnn1Cc1cccs1)N1CCN(C(=O)c2ccco2)CC1 (stereo not drawn)	18.9µM*	5.6%	-0.4%	0.7%	-9.1%	0.5%
O=C1OCc2nc3cc4c(cc3c(-c3ccc(F)cc3)c21)OCO4	23.8µM*	.	-3.1%	-0.9%	?	30.1%
CCc1nnc(NC(=O)c2ccccc2NC(=O)C2CCN(C(=O)c3ccco3)CC2)s1	.	.	.	0.4%	-19.1%	.
CSc1ccccc1C(=O)Nc1cccc(C)c1	-0.7%	0.0%	3.2%	3.6%	-2.7%	-2.5%
Nc1nc2c(s1)CCc1ccccc1-2	?	.	-25.1%	-4.5%	?	-0.4%
CS(=O)(=O)N(CC(=O)NCc1ccc(Cl)cc1)C1CCCCC1	2.99µM*	0.7%	0.1%	0.0%	-7.0%	-2.3%
COc1ccccc1CNC(=O)CCNS(=O)(=O)c1cc(Br)cnc1N	26.7µM*	2.8%	1.2%	-1.2%	-22.6%	-0.6%
COc1ccc(-c2cc(-c3cc(OC)ccc3O)[nH]n2)cc1	6.7µM*	8.8%	-1.2%	0.5%	?	-0.5%
SMILES	PLK1 PBD inh	TDP1 block	Tb PFK block	Pin1 inhibitor	VDR inhibitor	S-ASM inh
O=C(COC(=O)c1ccc(Cl)c(S(=O)(=O)N2CCCC2)c1)NCc1ccccc1	2.3%	35.5µM*	5.9%	4.0%	-9.4%	-1.4%
COc1ccc(NC(=O)CN(C)C(=O)c2cc(-c3ccco3)nc3ccccc23)cc1	?	3.98µM*	?	.	-5.7%	.
COC(=O)C(Cc1ccccc1)NS(=O)(=O)c1cc(Br)ccc1Br (stereo not drawn)	.	2.1%	.	-0.3%	-1.5%	.
COc1ccc(C(=O)Oc2c(Sc3ccccc3)c(C)nn2-c2ccccc2)cc1OC	.	5.9%	.	4.9%	-28.5%	.
COc1ccccc1NC(=O)CN1CCN(c2ccc(F)cc2)CC1	23.8µM*	.	.	-2.2%	?	-2.6%
O=C1c2cccnc2C(=O)N1CO	1.5%	4.0%	-0.1%	-2.6%	5.9%	2.3%
Cc1ccc(-n2nnc3c(=O)n(CC(N)=O)cnc32)cc1	1.3%	.	-3.0%	5.7%	-12.2%	0.8%
O=C(Cc1ccc(Br)cc1)NC1CCCc2ccccc21 (stereo not drawn)	0.0%	1.7%	-0.9%	1.0%	-3.9%	0.4%
O=C(c1ccco1)N1CCN(S(=O)(=O)c2ccc([N+](=O)[O-])cc2)CC1	3.6%	-3.0%	-1.7%	-0.5%	-12.9%	4.6%
CCCCN(C(=O)c1cc(-c2ccco2)nc2ccccc12)c1c(N)n(CCC)c(=O)[nH]c1=O	-21.4%	28.2µM*	?	?	-9.5%	15.9%
CCCCCCCC1=Cc2ccc(F)cc2C(C(C(C)=O)C(=O)OC)N1C(=O)OC (stereo not drawn)	.	3.7%	.	.	-16.7%	.
CCOC(=O)c1ccc(NC(=O)CC2C(=O)N(c3cccc(OC)c3)C(=O)N2Cc2cccnc2)cc1 (stereo not drawn)	.	5.6%	.	-6.4%	-3.8%	.
CCOc1ccc(NC(=S)c2ccc3ccccc3n2)cc1	2.67µM*	4.5%	-29.6%	-0.4%	10.8%	2.9%
COc1cc(CN2CC(=O)N(c3cccc(Cl)c3C)C2=S)cc(OC)c1OC	-4.9%	.	-0.3%	2.0%	-5.4%	-4.2%
COc1ccc(-c2nsc(SCC(=O)Nc3ccc4c(c3)OCO4)n2)cc1	-27.9%	3.0%	-4.6%	-0.6%	6.8%	3.2%
CCOC(=O)c1ccccc1NS(=O)(=O)c1ccc(N2CCCCS2(=O)=O)cc1	.	3.8%	.	0.8%	11.6%	.
CCOC(=O)C1CCCN(C(=O)Cc2ccc(OC)c(OC)c2)C1 (stereo not drawn)	-11.9%	4.5%	-11.5%	3.5%	-1.2%	8.2%
S=c1[nH]nc(Cc2ccc(Br)cc2)n1/N=C/c1ccc(Cl)cc1	3.36µM*	7.7%	-16.2%	-1.6%	79.4µM*	-18.9%
CCOC(=O)C1(C)NC(c2ccc(N(C)C)cc2)C2C(=O)N(c3ccc(OC)cc3)C(=O)C21 (stereo not drawn)	-4.7%	1.0%	0.1%	9.2%	14.5%	-1.1%
Cc1ccncc1C(=O)O	.	8.9%	.	.	0.0%	.
COc1ccccc1C(=O)NCCn1cc(SCC(=O)Nc2ccccc2F)c2ccccc21	.	3.2%	.	15.1%	-2.3%	.
CCN(C(=O)c1cnc(N2CCOCC2)c2ccccc12)c1cc(C)ccc1C	.	6.6%	.	2.8%	5.2%	.
Cn1c2cc(C=O)sc2c2cnn(Cc3ccccc3F)c(=O)c21	.	-2.3%	.	0.0%	.	.
CCCC(=O)c1cc(F)c(N2CCN(S(=O)(=O)c3ccccc3)CC2)cc1C	1.5%	4.3%	-1.2%	-0.4%	6.8%	-7.9%
O=C1Nc2ccc(Br)cc2/C1=C/C1CC=CCC1 (stereo not drawn)	-18.0%	-3.7%	0.8%	?	70.8µM*	-17.4%
CC1(c2ccc([N+](=O)[O-])cc2)Nc2ccccc2S1 (stereo not drawn)	6.7µM*	.	?	-1.9%	?	-1.1%
CCc1ccc([C@H]2C(C(=O)O)=C[C@@H](CC3CCCC3)N2S(=O)(=O)c2ccc(C)cc2)cc1	21.2µM*	0.0%	-4.9%	?	-11.0%	-11.9%
